The source made the active and inactive calls. No rule for the calls is given here.
Target: Protein kinase 7 (PK7), Plasmodium falciparum 3D7 (PF3D7_0213400) (UniProt Q7YTF7)
Test: inhibition of Plasmodium PK7 catalytic activity – biochemical, TCAMS antimalarial set, Kinase-Glo luminescence (AID 1159587)
Settings: recombinant PfPK7, Kinase-Glo ATP depletion luminescence

Chain of Protein kinase 7 (PK7), Plasmodium falciparum 3D7 (PF3D7_0213400) (Q7YTF7 1-343): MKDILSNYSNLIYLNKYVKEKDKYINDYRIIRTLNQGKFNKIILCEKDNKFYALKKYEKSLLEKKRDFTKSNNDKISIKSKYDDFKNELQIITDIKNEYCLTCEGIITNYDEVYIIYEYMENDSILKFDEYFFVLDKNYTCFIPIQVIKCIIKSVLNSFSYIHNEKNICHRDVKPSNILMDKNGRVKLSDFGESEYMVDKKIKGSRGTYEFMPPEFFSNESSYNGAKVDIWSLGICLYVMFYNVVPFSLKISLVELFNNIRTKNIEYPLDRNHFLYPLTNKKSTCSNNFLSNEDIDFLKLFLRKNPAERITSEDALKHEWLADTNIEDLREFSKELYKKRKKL

outcome, inactive:
CC(C)N1CCN(C(CN2CCN(CCCOc3ccccc3-c3ccccc3)CC2)c2ccc(F)cc2)CC1 (centres undefined), Cc1cc(OCCCN2CCC(NS(=O)(=O)c3cc(Br)c(Cl)s3)CC2)c2ccccc2n1, Cc1nnsc1C(=O)Nc1ccc(-c2ccc(-c3nc4c(C)cccc4[nH]3)s2)cc1, CN(C)CCCNc1ncnc2c1[nH]c1ccc(Cl)cc12, Cc1cc(N)cc2[nH]c(-c3ccc(N)cc3)nc12, O=C(Nc1cccc(CN2CCN(C(=O)c3cccc(F)c3)CC2)c1)c1cccs1, OCCN1CCN(C(=S)Nc2ccccc2)CC1, CC(=O)Oc1c(C2CCN(CCCCNC(=O)c3ccc(NC(=O)c4ccc(Cl)cc4)cc3)CC2)ccc2ccccc12, CCOC(=O)c1c(CNc2ccncc2)n(C)c2cc(Br)c(OC(C)=O)cc12, O=C(Nc1ccccc1N1CCOCC1)c1ncoc1-c1ccccc1C(F)(F)F, Cc1nc(-c2cccc(Nc3nccc(NCC(O)c4ccc(C(F)(F)F)cc4)n3)c2)cs1 (centres undefined), OCc1c(Cl)cc(Cl)cc1CNCCCNc1nc2ccccc2[nH]1, COC(=O)c1cccc(CNCc2cccc(-c3cccc(-c4nc5ccc(F)cc5[nH]4)c3)c2)c1, CC(C)(C)c1ccc(OC(=O)c2ccc(NC(=O)N[C@@H](Cc3ccc(O)cc3)C(=O)NC3CCN(Cc4ccc(O)cc4)C3)cc2)cc1 (some centres undefined), CN1CCC(N(Cc2ccc(-c3ccc(C(F)(F)F)cc3)cc2)C(=O)Cn2cc(Cc3cnn(C)c3)c(=O)nc2SCc2cccc(F)c2F)CC1, c1ccc2c(CNc3ccnc(NCc4cccc5ccccc45)n3)cccc2c1, O=C(Nc1cccc(CN2CCN(Cc3ccc(O)cc3)CC2)c1)c1cc2ccccc2s1, CC(=O)Nc1ccc(C(=O)Nc2ccc(-c3csc(-c4nc5ccccc5[nH]4)c3)cc2)cn1, CC1(C)N=C(N)N=C(N)N1OCc1ccc(-c2ccccc2)cc1, Cc1ccc2c(NN=Cc3cccc(Cl)c3)cc(C)nc2c1, COc1ccc2nccc([C@@H](O)CN3CCC(NCc4cc5cc(C)ccc5s4)CC3)c2c1, Cc1cccc2sc(N(CCCn3ccnc3)C(=O)C=Cc3cccs3)nc12, O=C(NCCCCN1CCC(c2ccc3c(c2OCC(O)c2ccc(Cl)cc2)CCCC3)CC1)c1ccc(-c2ccc(C(F)(F)F)cc2)cc1 (centres undefined), OC(CNCCc1ccccc1)Cn1c2ccc(Cl)cc2c2cc(Cl)ccc21 (centres undefined), Cc1cc(N(C)C2CCN(CC3CCCCC3)C2)nc(Nc2ccc(Cl)cc2)n1 (centres undefined), COc1ccc(CN2CCC(NCc3ccc(C(F)(F)F)cc3)CC2)cc1, O=C(Cc1ccccc1)NC(CCN1CCC(N(C2CC2)S(=O)(=O)c2cccc(C(F)(F)F)c2)CC1)c1ccc(Cl)c(Cl)c1 (centres undefined), COc1cccc(C(=O)NC(c2ccc(Cl)cc2Cl)c2cc(Cl)c3cccnc3c2O)c1 (centres undefined), O=C(Nc1ccc(N2CCN(C(=O)C=Cc3ccccc3)CC2)c(Cl)c1)c1ccc([N+](=O)[O-])o1, CCCN1CCN(CCCNC(=O)c2cc3c(-c4ccc(Cl)cc4)nn(C)c3s2)CC1, Cn1nccc1C(=O)NCCNCc1ccc(-c2ccc(-c3nc4ccc(F)cc4[nH]3)cc2)cc1, O=C(Nc1ccc(Cl)c(-c2nc3ccccc3[nH]2)c1)c1ccc(-c2ccc(Cl)cc2)o1, COc1cc(N(Cc2ccccc2C)S(=O)(=O)Cc2ccccc2[N+](=O)[O-])c(OC)cc1Cl, Cc1onc(-c2ccccc2)c1C(=O)Nc1nc(-c2ccccn2)nc2ccsc12, N#Cc1cc(C(=O)Nc2ccccc2)c(N)nc1SCC(=O)Nc1ccc(Br)cc1, O=C(Nc1ccc(Oc2ccccc2)cc1)N[C@H]1CCN(Cc2ccc(OCCCN3CCCCC3)cc2)C1, CCOC(=O)NC1=NC(C)(C)N(OCCCOc2cc(Cl)c(Cl)cc2Cl)C(N)=N1, Cc1ccc(/C=C/C(=O)NC2CCC(N3CCC(c4ccccc4C)CC3)CC2)cc1F (centres undefined), Cc1ccc(CNC(=O)[C@H](CCCN)Nc2cc(C)nc(NCC3CCCCC3)n2)cc1

Source: PubChem BioAssay
